Key:
Conditions in all cases: Compound Concentration (nM):1000
LRRK2 = tested on: LRRK2
LTK = tested on: LTK
LYN = tested on: LYN
LZK = tested on: T1, LZK
T1 construct: gene MAP3K13

MAK = tested on: MAK
MAP3K15 = tested on: MAP3K15
MAP3K1 = tested on: MAP3K1
MAP3K2 = tested on: MAP3K2
MAP3K3 = tested on: MAP3K3
MAP3K4 = tested on: MAP3K4
MAP4K2 = tested on: MAP4K2
MAP4K3 = tested on: MAP4K3
MAP4K4 = tested on: MAP4K4
MAP4K5 = tested on: MAP4K5
MAPKAPK2 = tested on: MAPKAPK2
MAPKAPK5 = tested on: MAPKAPK5
MARK1 = tested on: MARK1
MARK2 = tested on: MARK2
MARK3 = tested on: MARK3
MARK4 = tested on: MARK4
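Note: KINOMEscan scanMAX binding as percent activity remaining versus control; lower means stronger binding.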

Row | Compound | Percent Control (LRRK2) | Percent Control (LTK) | Percent Control (LYN) | Percent Control (LZK) | Percent Control (MAK) | Percent Control (MAP3K15) | Percent Control (MAP3K1) | Percent Control (MAP3K2) | Percent Control (MAP3K3) | Percent Control (MAP3K4) | Percent Control (MAP4K2) | Percent Control (MAP4K3) | Percent Control (MAP4K4) | Percent Control (MAP4K5) | Percent Control (MAPKAPK2) | Percent Control (MAPKAPK5) | Percent Control (MARK1) | Percent Control (MARK2) | Percent Control (MARK3) | Percent Control (MARK4)
1 | COc1ccc(COc2ccc(Cc3cnc(N)nc3N)cc2OC)cc1 [GW632580X] | 83% | 86% | 100% | 77% | 89% | 95% | 65% | 97% | 91% | 90% | 97% | 82% | 100% | 99% | 95% | 97% | 83% | 93% | 66% | 57%
2 | Cl.c1ccc(Cc2nc3ccc(Nc4ncnc5ccccc45)cc3[nH]2)cc1 [GR269666A] | 100% | 100% | 93% | 100% | 100% | 100% | 100% | 100% | 100% | 100% | 92% | 100% | 100% | 100% | 76% | 100% | 100% | 100% | 97% | 96%
3 | CCn1c(-c2nonc2N)nc2c(C#CC(C)(C)O)nc(OCCNC)cc21.Cl [GSK949675] | 100% | 100% | 100% | 91% | 100% | 100% | 100% | 6.9% | 28% | 100% | 84% | 100% | 95% | 57% | 100% | 100% | 100% | 90% | 100% | 100%
4 | COc1cc(/C=N/Nc2ncnc3[nH]ncc23)ccc1O [GW578748X] | 54% | 100% | 86% | 100% | 100% | 96% | 49% | 67% | 85% | 93% | 43% | 100% | 100% | 100% | 100% | 100% | 79% | 100% | 99% | 60%
5 | CN(C)c1cc2c(Nc3ccc4c(cnn4Cc4ccccc4)c3)ncnc2cn1 [GW282974X] | 97% | – | 89% | 100% | 98% | 100% | – | 90% | 73% | 88% | 92% | 100% | 76% | 98% | 69% | 90% | 100% | 97% | 100% | 90%
6 | COc1ccccc1-c1cc(/C=C2\C(=O)Nc3ncc(Br)cc32)cc(Br)c1O [GW442130X] | 100% | 100% | 100% | 84% | 100% | 89% | 99% | 100% | 100% | 100% | 89% | 100% | 96% | 94% | 100% | 100% | 81% | 100% | 100% | 100%
7 | Cl.O=C(Nc1ccc(Oc2ccc3[nH]c(NC(=O)c4ccccc4)nc3c2)cc1)Nc1cc(C(F)(F)F)ccc1F [GW709042A] | 39% | 9.5% | 72% | 100% | 100% | 100% | 57% | 100% | 84% | 100% | 88% | 100% | 100% | 99% | 100% | 100% | 61% | 100% | 91% | 76%
8 | NS(=O)(=O)c1ccc(N/N=C2\C(=O)Nc3ccc(C(=O)NCCc4c[nH]cn4)cc32)cc1 [GW300660X] | 78% | 100% | 100% | 100% | 100% | 100% | 47% | 82% | 96% | 100% | 71% | 86% | 100% | 100% | 100% | 100% | 90% | 100% | 100% | 100%
9 | Cl.O=C(O[C@H]1CN[C@H](C#Cc2cc3ncnc(Nc4ccc5c(cnn5Cc5ccccc5)c4)c3s2)C1)N1CCOCC1 [GSK200398A] | 97% | 85% | 76% | 100% | 100% | 95% | 56% | 97% | 89% | 82% | 98% | 100% | 83% | 92% | 72% | 90% | 100% | 87% | 83% | 100%
10 | C/C(Nc1ccc(S(N)(=O)=O)cc1)=C1/C(=O)Nc2ccccc21 [GW335962X] | 55% | 78% | 87% | 97% | 98% | 93% | 62% | 53% | 55% | 100% | 49% | 67% | 89% | 100% | 100% | 100% | 83% | 72% | 96% | 87%
11 | COc1cccc(-n2ncc3c(N/N=C/c4ccncc4)ncnc32)c1 [GW784752X] | 91% | 100% | 58% | 100% | 100% | 97% | 70% | 100% | 84% | 89% | 95% | 100% | 96% | 100% | 88% | 89% | 100% | 100% | 100% | 84%
12 | NS(=O)(=O)c1ccc(N/N=C2\C(=O)Nc3ccc(Cl)cc32)cc1 [GW280670X] | 72% | 100% | 90% | 100% | 100% | 100% | 63% | 100% | 100% | 100% | 90% | 94% | 99% | 100% | 100% | 100% | 100% | 100% | 100% | 94%
13 | CN1CCN(C(=O)c2ccc(NC(=O)Nc3ccc(N(C)c4ccnc(Nc5ccc(CS(C)(=O)=O)cc5)n4)cc3)cc2)CC1.Cl [GW830263A] | 74% | 85% | 71% | 70% | 64% | 86% | 83% | 38% | 57% | 4% | 43% | 25% | 33% | 32% | 100% | 84% | 44% | 84% | 43% | 92%
14 | O=C(Nc1n[nH]c2nc(-c3ccc(O)cc3)c(Br)cc12)C1CC1 [SB-725317] | 89% | 60% | 100% | 100% | 39% | 94% | 60% | 84% | 97% | 100% | 38% | 100% | 84% | 100% | 100% | 100% | 95% | 100% | 100% | 100%
15 | CC1=C(C(=O)Nc2ccc3[nH]ncc3c2)C(c2ccc3ccccc3c2)CC(=O)N1 (stereo not shown) [GSK270822A] | 100% | 100% | 66% | 72% | 100% | 73% | 68% | 60% | 84% | 100% | 100% | 90% | 79% | 93% | 97% | 96% | 91% | 95% | 100% | 76%
16 | COC(=O)Nc1nc2ccc(Oc3ccc(NC(=O)Nc4cc(C(F)(F)F)ccc4F)cc3)cc2s1.Cl [GW693917A] | 39% | 18% | 19% | 78% | 100% | 100% | 53% | 92% | 79% | 80% | 78% | 100% | 57% | 71% | 94% | 78% | 100% | 78% | 73% | 99%
17 | O=C1Nc2ccc(C(=O)c3ccco3)cc2C1=Cc1cc(Cl)c(O)c(Cl)c1 [GW406108X] | 13% | 93% | 86% | 94% | 100% | 90% | 63% | 96% | 78% | 100% | 90% | 100% | 50% | 99% | 100% | 100% | 63% | 75% | 100% | 100%
18 | COc1ccc2cc(-c3c(-c4ccncc4)nc(-c4ccc(S(C)(=O)=O)cc4C)n3C)ccc2c1 [SB-633825] | 96% | 23% | 66% | 65% | 86% | 83% | 60% | 60% | 79% | 90% | 93% | 93% | 39% | 91% | 100% | 95% | 88% | 93% | 100% | 71%
19 | NS(=O)(=O)c1ccc(Nc2ncc(-c3ccccc3)o2)cc1 [GW572399X] | 76% | 100% | 100% | 100% | 100% | 99% | 59% | 87% | 100% | 100% | 82% | 100% | 100% | 100% | 100% | 100% | 100% | 100% | 94% | 100%
20 | CC(C)COC(=O)c1ccc2c(c1)/C(=C/Nc1ccc(S(N)(=O)=O)cc1)C(=O)N2 [GW416981X] | 56% | 100% | 100% | 100% | 100% | 100% | 67% | 66% | 90% | 100% | 76% | 95% | 86% | 87% | 100% | 100% | 100% | 73% | 93% | 81%
21 | COc1ccc2c(-c3ccnc(Nc4cccc(OC(F)(F)F)c4)n3)cnn2n1 [GW810372X] | 72% | 100% | 100% | 100% | 100% | 100% | 70% | 96% | 90% | 71% | 94% | 100% | 100% | 100% | 100% | 100% | 100% | 100% | 100% | 82%

Reference: publication PMC7826789 (International Journal of Molecular Sciences, 2021)
